# Source: the supplement of paper PMC6555819
# Columns and labels:
# Assay in all cases: PBM binding z-score (relative to random genomic background probes); higher = stronger binding; sequences stand for … in GC…GCGATTGACAGCGTAGAATGAAGG
# [1] = system: PPARg:RXRa DBDmut IVT, anti-RXR (DBD mutation: RXRa K156A/R161A, NR concentration 270 nM, RXRa partner concentration 90 nM)
# In short: (§1)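 Regression normalization was applied to scanned fluorescence from custom Agilent 4×180K protein-binding microarrays. Before scanning, arrays were incubated 1 h with ligand-free nuclear receptor dimers, and binding was detected with antibodies against each partner (one per run). Binding z-scores use the random background probes as reference.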
# [2] = system: PPARg:RXRa IVT, anti-PPARg (NR concentration 270 nM, RXRa partner concentration 90 nM)
# In short: as §1
# [3] = system: PPARg homodimer (NR concentration 180 nM)
# In short: as §1
# [4] = system: PXR:RXRa (NR concentration 270 nM, RXRa partner concentration 90 nM)
# In short: as §1
# [5] = system: PXR homodimer (NR concentration 270 nM)
# In short: as §1
# [6] = system: RARa:RXR (NR concentration 270 nM, RXRa partner concentration 90 nM)
# In short: as §1
# [7] = system: RARa homodimer (NR concentration 270 nM)
# In short: as §1
# [8] = system: RARb:RXRa (NR concentration 270 nM, RXRa partner concentration 90 nM)
# In short: as §1
# [9] = system: RARb homodimer (NR concentration 270 nM)
# In short: as §1
# [10] = system: RARg:RXRa (NR concentration 270 nM, RXRa partner concentration 90 nM)
# In short: as §1
# [11] = system: RARg homodimer (NR concentration 270 nM)
# In short: as §1
# [12] = system: RXRa DBDmut IVT, anti-RXR (DBD mutation: RXRa K156A/R161A, NR concentration 90 nM)
# In short: as §1
# [13] = system: RXRa homodimer (NR concentration 180 nM)
# In short: as §1
# [14] = system: THRa homodimer (NR concentration 90 nM)
# In short: as §1
# [15] = system: VDR homodimer (NR concentration 270 nM)
# In short: as §1
# [16] = system: THRa:RXRa (NR concentration 90 nM, RXRa partner concentration 90 nM)
# In short: as §1
# [17] = system: VDR:RXRa (NR concentration 270 nM, RXRa partner concentration 90 nM)
# In short: as §1
Sequence,PBM binding z-score [1],PBM binding z-score [2],PBM binding z-score [3],PBM binding z-score [4],PBM binding z-score [5],PBM binding z-score [6],PBM binding z-score [7],PBM binding z-score [8],PBM binding z-score [9],PBM binding z-score [10],PBM binding z-score [11],PBM binding z-score [12],PBM binding z-score [13],PBM binding z-score [14],PBM binding z-score [15],PBM binding z-score [16],PBM binding z-score [17]
CCGAGTAGGTTACGAGGAGGCATTCAGTGCGAAT,4.34,3.39,-0.438,0.196,-0.429,0.244,-0.663,0.685,-0.00242,0.333,0.522,0.082,0.427,-0.82,-0.434,–,–
CTATGTAGGTTAAGGGTGTCATTCAGTTTGAAAG,7.72,7.59,1.32,1.38,0.641,1.5,0.262,1.56,1.44,1.38,0.949,0.738,1.35,0.005,1.42,1.04,–
CCGAGTAGGTTACGACGGGGCATTCAGTGCGAAT,3.85,3.21,0.811,1.68,0.127,1.17,-0.209,1.23,0.791,0.882,0.746,-0.202,0.769,-0.61,0.32,2,–
TCGAGTAGGTTACGCGGGCATTCAGGGATGAAGA,2.91,3.32,0.356,–,-0.508,0.641,-0.865,0.946,0.619,0.799,0.653,-0.0929,0.864,-0.444,-0.617,0.97,–
TCGAGTAGGTTACGGGGGCATCCAGGGATGAAGA,5.07,5.83,2.37,–,1.02,3.31,0.18,2.46,2.2,3.36,2.37,1.27,2.88,1.12,2.47,3.66,–
CCGAGTAAGTTACGAGGGGGCATTCAGTGCGAAT,0.778,0.899,0.949,–,4.68,2.13,0.219,1.09,1.29,1.47,0.902,1.57,1.31,0.139,2.59,2.32,–
CCGAGTAGGTTACGTGGGGGCATTCAGTGCGAAT,4.47,4.6,0.555,5.23,6.32,2.42,0.183,2.09,2.1,2.87,2.05,1.44,2.12,1.09,2.85,–,5.48
CCGAGTAGGTTCCGAGGGGGCATTCAGTGCGAAT,1.28,2.13,1.1,–,6.61,2.14,0.637,1.3,1.62,1.66,1.02,1.42,1.12,1.1,3.91,2.38,4.09
CTATGTAGGTTAAGGGGGTCATTCCGTTTGAAAG,7.72,7.69,3.57,5.52,4.83,5.89,1.49,3.33,3.76,5.11,4.02,2.32,5.96,1.83,5.23,3.58,–
CCGAGTAGGTCACGAGGGGGCATTCAGTGCGAAT,6.96,7.42,2.44,–,4.34,4.38,1.07,4.58,4.35,6.3,6.32,2.29,5.11,0.959,3.61,4.54,–
TCGAGTAGGTTAGGGGGGCATTCAGGGATGAAGA,4.38,5.24,2.84,3.99,3.93,3.47,2.35,3.15,2.58,–,2.54,2.58,2.32,2.28,3.28,3.86,–
TCGAGTGGGTTACGGGGGCATTCAGGGATGAAGA,4.62,6.37,1.92,3.59,2.12,3.12,1.12,2.46,2.26,–,2.35,2.33,2.74,2.2,3.66,4.08,–
CCGAGTAGTTTACGAGGGGGCATTCAGTGCGAAT,1.32,0.828,0.86,3.29,4.22,2.06,0.00505,1.4,1.7,1.92,1.48,2.08,1.37,0.595,3.37,2.54,–
CTATGTAGGATAAGGGGGTCATTCAGTTTGAAAG,4.4,5.24,3.61,5.75,11.1,5.73,2.91,3.27,3.71,4.18,2.98,2.23,5.45,1.96,6.25,3.75,–
TCGAGTAGGTTACGGCGGCATTCAGGGATGAAGA,3.16,2.85,-0.171,-0.0606,-0.885,0.128,-1.2,0.794,0.0882,0.396,0.134,-0.00856,0.642,-0.386,-0.475,–,-0.251
CTATGTAGGTTAACGGGGTCATTCAGTTTGAAAG,7.65,7.78,2.41,–,12.2,6.06,0.661,3.57,4.24,5.11,3.74,3.05,6.78,2.55,7.5,4.44,–
CAATGTAGGTTAAGGGGGTCATTCAGTTTGAAAG,7.92,7.9,7.74,6.21,13.1,6.32,4.17,3.72,4.09,5.27,3.94,3,5.94,2.81,6.76,3.9,–
TCGAGTAGGTTACGGGGGCATTGAGGGATGAAGA,5.26,6.02,2.89,–,1.71,–,0.325,2.69,2.27,3.47,2.72,1.71,2.66,1.39,3.13,2.97,–
TCGAGTAGGTTACGGGGTCATTCAGGGATGAAGA,5.23,6.24,2.46,–,2.57,–,0.377,3.87,3.99,5.96,4.05,2.36,7.78,2.5,5.89,–,–
CGGAGTAGGTTACGAGGGGGCATTCAGTGCGAAT,6.26,7.82,1.69,5.02,6.07,3.15,0.639,2.54,2.45,3.35,2.86,2.04,2.09,0.507,3.73,3.8,–
TCGAGTAGGTTACGGGAGCATTCAGGGATGAAGA,2.84,3.32,-0.122,0.0708,-0.797,0.667,-0.752,0.692,-0.0117,0.484,0.553,-0.267,0.792,-0.885,-0.591,1.89,–
CTATGTAGGGTAAGGGGGTCATTCAGTTTGAAAG,7.14,7.72,4.11,5.91,11.1,5.58,1.26,3.72,4.04,5,3.92,2.91,5.44,2.95,6.62,3.99,–
CCGCGTAGGTTACGAGGGGGCATTCAGTGCGAAT,1.02,2.43,1.12,4.76,4.05,–,-0.311,2.14,2.04,3.34,2.15,1.51,2.28,0.24,2.58,3.95,5.31
CCGAGTAGGTTACCAGGGGGCATTCAGTGCGAAT,3.65,4.24,1.99,4.73,5.81,2.91,0.502,2.33,2.4,2.93,2.52,0.717,2.06,0.758,3.64,3.68,–
TCGAATAGGTTACGGGGGCATTCAGGGATGAAGA,4.48,5.46,2.1,3.82,1.8,3.69,1.33,3.33,2.78,4.18,3.02,2.78,3.99,1.9,3.3,4.29,–
CCGAGTAGGTTACGAGGGCGCATTCAGTGCGAAT,4.97,4.85,-0.00528,0.483,-0.379,–,-0.752,1.29,0.436,0.647,0.287,-0.122,0.655,-0.711,0.0173,0.838,0.78
CTATGTAGGTTAAGTGGGTCATTCAGTTTGAAAG,7.7,7.89,1.59,2.36,4.47,2.23,0.913,2.15,2.4,1.97,1.95,0.703,1.73,0.347,2.29,1.97,–
